Data from PubChem BioAssay (NCI).
About 83,000 compounds went through this panel and 20% of them were active in at least one assay; those are over-represented in the sample as a whole.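 For each line, cells grew in 96-well plates with the test compound present at a single concentration for 48 hours.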 A number with no mark means an inactive call. Active and inactive are the calls of the source. Rule for the calls: active = growth percent below 10; inactive = the rest.

How the values were obtained:
Experiment in all cases: NCI-60 one-dose screen, 48 h (100 = growth as untreated, 0 = no growth, -100 = all killed)
Details in all cases: 10 µM unless noted
NCI-H23 lung = tested on: NCI-H23 lung
NCI-H226 lung = tested on: NCI-H226 lung
NCI-H322M lung = tested on: NCI-H322M lung
HOP-62 NSCLC = tested on: HOP-62 NSCLC
NCI-H460 lung = tested on: NCI-H460 lung
HOP-92 NSCLC = tested on: HOP-92 NSCLC
NCI-H522 lung = tested on: NCI-H522 lung
A549/ATCC NSCLC = tested on: A549/ATCC NSCLC
786-0 renal = tested on: 786-0 renal
COLO 205 colon = tested on: COLO 205 colon

| Structure (SMILES) | growth (NCI-H23 lung) | growth (NCI-H226 lung) | growth (NCI-H322M lung) | growth (HOP-62 NSCLC) | growth (NCI-H460 lung) | growth (HOP-92 NSCLC) | growth (NCI-H522 lung) | growth (A549/ATCC NSCLC) | growth (786-0 renal) | growth (COLO 205 colon) |
| --- | --- | --- | --- | --- | --- | --- | --- | --- | --- | --- |
| CCSc1nc2ccccc2o1 | 107% | 106% | 120% | 99.4% | 103% | 81.8% | 94.3% | 96.1% | 106% | 113% |
| CCOC(=O)NC(/C=C/c1ccccc1)NC(=O)OCC | 102% | 102% | 104% | 100% | 108% | 108% | 100% | 95.7% | 103% | 112% |
| CCCCCCCCCCCCCCCCCC1=NCCCN1CCO | 106% | 103% | 101% | 90.7% | 105% | 95.5% | 103% | 94.7% | 104% | 108% |
| O=C(Nc1ccc(Cl)c(Cl)c1)OCc1ccco1 | 58.5% | 63.9% | 56.6% | 49.3% | 26.4% | 58.9% | – | 34.9% | 57.5% | 64.8% |
| CCN1/C(=C/C(C)=C/c2sc3ccc4ccccc4c3[n+]2CC)Sc2ccc3ccccc3c21 | -65.5% (active) | -82.4% (active) | -97.8% (active) | -65.2% (active) | -90.5% (active) | -89.1% (active) | – | -76.8% (active) | -88.5% (active) | -83.6% (active) |
| O=C/C=C/c1ccc([N+](=O)[O-])cc1 | 96.7% | 101% | 104% | 104% | 106% | 117% | 97.3% | 93.4% | 102% | 115% |
| CC/C(=C(/CC)c1ccc(O)cc1)c1ccc(O)cc1 | 75.8% | 82.7% | 77.6% | 70.8% | 85.6% | 58.1% | 61% | – | 80% | 97.6% |
| CCN1CCCC(Nc2cc(C)nc(/N=C(/N)Nc3ccc(Cl)c(Cl)c3)n2)C1 (stereo not drawn) | 33.2% | 32.2% | -17.1% (active) | -7.52% (active) | -18.8% (active) | -68.4% (active) | -69.5% (active) | -25.1% (active) | -82.7% (active) | -77.6% (active) |
| O=C1C=Cc2ccccc2/C1=C/c1nc(-c2ccccc2)oc1O | 82.1% | 73% | 90.6% | 88.1% | 98.5% | 103% | 90.3% | 107% | 107% | 87.5% |
| NC(=S)N/N=C/c1ncccc1O | -6.55% (active) | 39% | 40.2% | 17.8% | 8.78% (active) | 2.7% (active) | – | 28% | -17.1% (active) | 11.2% |
| OC(CSc1ccccc1)CN1CCN(c2ccc(Cl)cc2)CC1 (stereo not drawn) | 107% | 91.7% | 110% | 98.3% | 109% | 63.8% | – | 98.4% | 95.3% | 107% |
| O=C1/C(=C\c2ccc([N+](=O)[O-])cc2)CS(=O)(=O)C/C1=C/c1ccc([N+](=O)[O-])cc1 | -83.2% (active) | -67.2% (active) | -93.7% (active) | -95.2% (active) | -54.5% (active) | -79.1% (active) | – | -50% (active) | -96.5% (active) | -82.4% (active) |
| O=[N+]([O-])c1ccc(Oc2ccccc2Cl)c([N+](=O)[O-])c1 | 73.9% | 83.8% | 97.8% | 99.4% | 105% | 83.7% | – | 92.7% | 83.7% | 112% |
| COc1c(C)c2c(c(O)c1C/C=C(\C)CCC(=O)O)C(=O)OC2 | 33.9% | 58.8% | 38.3% | 46.6% | 9.24% (active) | 73.9% | 19.4% | 11.6% | 21.3% | 39.3% |
